{
  "source": "the supplement of paper PMC6555819",
  "data": [
    {"system": "PXR homodimer (NR concentration 270 nM)", "test": "PBM binding z-score (relative to random genomic background probes); higher = stronger binding; sequences stand for … in GC…GCGATTGACAGCGTAGAATGAAGG", "in_short": "(§1)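 The probes on custom Agilent 4×180K protein-binding microarrays were double-stranded, with 34-nt variable regions bearing direct-repeat seeds, single-nucleotide variants, half-site ablations and random human genomic background sequences. Incubation lasted 1 h with ligand-free nuclear receptor dimers in PBS pH 7.4, 2% milk, 0.02% Triton X-100, 1 mM DTT, 0.2 mg/mL BSA and 0.4 mg/ml salmon testes DNA. Antibodies against each partner (one per run) detected bound dimers, and fluorescence scans were regression-normalized. Binding z-scores take the random background probes as reference.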", "values": [
      {"sequence": "CCTAGTTGGTCAGCAGGTCACACACCGGATATGA", "PBM binding z-score": 0.562},
      {"sequence": "TGAAGGAGGTTAAAGATCAGGGAACGTGGCGTCG", "PBM binding z-score": 0.472},
      {"sequence": "GCTAGCAGGCCAATTGGGTCACTCAATGACGGGC", "PBM binding z-score": -0.704},
      {"sequence": "TCAGACTGGTGAAGGTAACTCAGGTACGCAGTCG", "PBM binding z-score": -0.386},
      {"sequence": "CAGCCTAGGTCACGGCCAGTATAGGAGGAACGTT", "PBM binding z-score": -0.132},
      {"sequence": "CTCGAAAGGTCGTGCTCAGGTGAGTAAACCAAAC", "PBM binding z-score": 0.175},
      {"sequence": "GCTTGAAGATCAAGGTTAAGAAAGACTAAGCTAA", "PBM binding z-score": -0.655},
      {"sequence": "CCTAGCAGGCCGGGGTCACTCAAGCATTTCGCTT", "PBM binding z-score": 0.474},
      {"sequence": "CAGCCTAGGTCAGGGCCACTATAGGAGGAACGTT", "PBM binding z-score": -0.684},
      {"sequence": "CCGACTGGAGCAAAGGTTACCATACTCAGTACGA", "PBM binding z-score": 0.124},
      {"sequence": "TGAATGAGGTTATAAGATCTGGGAACGTTGCAAA", "PBM binding z-score": -0.0184},
      {"sequence": "GATACAGGGTCAGCTAGAGGCCAGGGTATGGAAA", "PBM binding z-score": 0.0758},
      {"sequence": "ACACACAGGTGATGAAGGTAACTCAGGCTATCAT", "PBM binding z-score": 0.251},
      {"sequence": "AGCTCTAGGTAAAGATAGTTCAGTGAATGCAAAT", "PBM binding z-score": 0.602},
      {"sequence": "CCTACTGGGCCAAAAAGGTCAATGATGCCGATAA", "PBM binding z-score": 0.909},
      {"sequence": "GCTCGGACGACAAGGTCAGAGCTTTGTCCGTAGA", "PBM binding z-score": -0.194},
      {"sequence": "GGAACGAGGGCAAAGTTGATAGCTTCTGTCGACG", "PBM binding z-score": 0.104},
      {"sequence": "ATATGTGGGTTACATCCGGGTCATTCAGGCTATG", "PBM binding z-score": 2.92},
      {"sequence": "CGAACTAGGTCATTGACAGGACTGTGAATAGTAA", "PBM binding z-score": 0.155},
      {"sequence": "TGAATGAGGTTATAAGATTAGGGAACGTTGCAAA", "PBM binding z-score": 0.176},
      {"sequence": "GCTAGTTGCTCAGTAAAAGGTCACACACCGGTCG", "PBM binding z-score": 0.686},
      {"sequence": "TTACCAAGGTGAGCTGAGGTCGTTAATCCAACTC", "PBM binding z-score": 0.182},
      {"sequence": "ACAGACAGGTGAGTGAAGGTAACTCATCTGGACG", "PBM binding z-score": -0.565},
      {"sequence": "GCGACTGGGGCATCAGCAGGTTATCATAACTTAA", "PBM binding z-score": -0.554},
      {"sequence": "ACTATTAGTTGACTTAGGGTAACCGATACGACGC", "PBM binding z-score": 0.517},
      {"sequence": "TCTCGGAGGACAGGAAGGTCAGAGCTTTCCAGAG", "PBM binding z-score": -0.0214},
      {"sequence": "CTGCCTAGGTCAGGGCCAGTATAGGAGGAACGTT", "PBM binding z-score": -0.739},
      {"sequence": "TGAATGAGGTTATAAAATCAGGGAACGTTGCAAA", "PBM binding z-score": -0.104},
      {"sequence": "ACAGACAGGTGATGAAGGTGACTCAGGCTATCAT", "PBM binding z-score": 0.191},
      {"sequence": "CGACCAAGGTCATAGGAGGTCAGTGAAGACAGAT", "PBM binding z-score": 4.39},
      {"sequence": "GTTACAGGGTCAGCTAGAGGCCAGAGTATGGAAA", "PBM binding z-score": 0.141},
      {"sequence": "CCTTACGGGTCACTGACAGGTTATACCATTTGGA", "PBM binding z-score": 0.348},
      {"sequence": "ATCTCTAGGTAAAGTTCAGTGAGAGATCGATAGA", "PBM binding z-score": 1.52},
      {"sequence": "ATCTCTAGGTAACAAATTCAGTGAAAGAGAGGAC", "PBM binding z-score": 0.486},
      {"sequence": "CGTCCAAGGTCAAGGTCAGTGTAAGAGACTCGAA", "PBM binding z-score": 1.07},
      {"sequence": "CGTACAAGGTCAGAGAGGTCAGTGAATGCCGAGT", "PBM binding z-score": 12.2},
      {"sequence": "ACTTACGGGTAAACGAGGTTATAGCACGCGTATA", "PBM binding z-score": 0.138},
      {"sequence": "GCTGCTAGGTCAGGTGGGTCAGCTAACGGGTACG", "PBM binding z-score": -0.409},
      {"sequence": "CCTACTGTGCCACGAAAGGTCATTGATTCAGTGA", "PBM binding z-score": 1.94},
      {"sequence": "CCTGCTAGGTCAATGGTCAGCAAAAGCAGCTCGC", "PBM binding z-score": -0.358}
    ]},
    {"system": "RARa:RXR (NR concentration 270 nM, RXRa partner concentration 90 nM)", "test": "PBM binding z-score (relative to random genomic background probes); higher = stronger binding; sequences stand for … in GC…GCGATTGACAGCGTAGAATGAAGG", "in_short": "as §1", "values": [
      {"sequence": "CCTAGTTGGTCAGCAGGTCACACACCGGATATGA", "PBM binding z-score": 3.23},
      {"sequence": "TGAAGGAGGTTAAAGATCAGGGAACGTGGCGTCG", "PBM binding z-score": 2.7},
      {"sequence": "GCTAGCAGGCCAATTGGGTCACTCAATGACGGGC", "PBM binding z-score": 0.585},
      {"sequence": "TCAGACTGGTGAAGGTAACTCAGGTACGCAGTCG", "PBM binding z-score": 0.305},
      {"sequence": "CAGCCTAGGTCACGGCCAGTATAGGAGGAACGTT", "PBM binding z-score": 3.45},
      {"sequence": "CTCGAAAGGTCGTGCTCAGGTGAGTAAACCAAAC", "PBM binding z-score": 4.18},
      {"sequence": "GCTTGAAGATCAAGGTTAAGAAAGACTAAGCTAA", "PBM binding z-score": 0.675},
      {"sequence": "CCTAGCAGGCCGGGGTCACTCAAGCATTTCGCTT", "PBM binding z-score": 5.98},
      {"sequence": "CAGCCTAGGTCAGGGCCACTATAGGAGGAACGTT", "PBM binding z-score": 0.936},
      {"sequence": "CCGACTGGAGCAAAGGTTACCATACTCAGTACGA", "PBM binding z-score": 2.73},
      {"sequence": "TGAATGAGGTTATAAGATCTGGGAACGTTGCAAA", "PBM binding z-score": 1.12},
      {"sequence": "GATACAGGGTCAGCTAGAGGCCAGGGTATGGAAA", "PBM binding z-score": 4.28},
      {"sequence": "ACACACAGGTGATGAAGGTAACTCAGGCTATCAT", "PBM binding z-score": 0.28},
      {"sequence": "AGCTCTAGGTAAAGATAGTTCAGTGAATGCAAAT", "PBM binding z-score": 0.3},
      {"sequence": "CCTACTGGGCCAAAAAGGTCAATGATGCCGATAA", "PBM binding z-score": 3.89},
      {"sequence": "GCTCGGACGACAAGGTCAGAGCTTTGTCCGTAGA", "PBM binding z-score": 2.24},
      {"sequence": "GGAACGAGGGCAAAGTTGATAGCTTCTGTCGACG", "PBM binding z-score": 1.34},
      {"sequence": "ATATGTGGGTTACATCCGGGTCATTCAGGCTATG", "PBM binding z-score": 3.51},
      {"sequence": "CGAACTAGGTCATTGACAGGACTGTGAATAGTAA", "PBM binding z-score": 1.81},
      {"sequence": "TGAATGAGGTTATAAGATTAGGGAACGTTGCAAA", "PBM binding z-score": 1.31},
      {"sequence": "GCTAGTTGCTCAGTAAAAGGTCACACACCGGTCG", "PBM binding z-score": 5.72},
      {"sequence": "TTACCAAGGTGAGCTGAGGTCGTTAATCCAACTC", "PBM binding z-score": 1.51},
      {"sequence": "ACAGACAGGTGAGTGAAGGTAACTCATCTGGACG", "PBM binding z-score": 0.0538},
      {"sequence": "GCGACTGGGGCATCAGCAGGTTATCATAACTTAA", "PBM binding z-score": 0.458},
      {"sequence": "ACTATTAGTTGACTTAGGGTAACCGATACGACGC", "PBM binding z-score": 0.73},
      {"sequence": "TCTCGGAGGACAGGAAGGTCAGAGCTTTCCAGAG", "PBM binding z-score": 1.42},
      {"sequence": "CTGCCTAGGTCAGGGCCAGTATAGGAGGAACGTT", "PBM binding z-score": 0.901},
      {"sequence": "TGAATGAGGTTATAAAATCAGGGAACGTTGCAAA", "PBM binding z-score": 0.96},
      {"sequence": "ACAGACAGGTGATGAAGGTGACTCAGGCTATCAT", "PBM binding z-score": 0.48},
      {"sequence": "CGACCAAGGTCATAGGAGGTCAGTGAAGACAGAT", "PBM binding z-score": 6.18},
      {"sequence": "GTTACAGGGTCAGCTAGAGGCCAGAGTATGGAAA", "PBM binding z-score": 3.88},
      {"sequence": "CCTTACGGGTCACTGACAGGTTATACCATTTGGA", "PBM binding z-score": 4.53},
      {"sequence": "ATCTCTAGGTAAAGTTCAGTGAGAGATCGATAGA", "PBM binding z-score": 1.01},
      {"sequence": "ATCTCTAGGTAACAAATTCAGTGAAAGAGAGGAC", "PBM binding z-score": 0.657},
      {"sequence": "CGTCCAAGGTCAAGGTCAGTGTAAGAGACTCGAA", "PBM binding z-score": 5.28},
      {"sequence": "CGTACAAGGTCAGAGAGGTCAGTGAATGCCGAGT", "PBM binding z-score": 5.87},
      {"sequence": "ACTTACGGGTAAACGAGGTTATAGCACGCGTATA", "PBM binding z-score": 2.32},
      {"sequence": "GCTGCTAGGTCAGGTGGGTCAGCTAACGGGTACG", "PBM binding z-score": 1.66},
      {"sequence": "CCTACTGTGCCACGAAAGGTCATTGATTCAGTGA", "PBM binding z-score": 5.05},
      {"sequence": "CCTGCTAGGTCAATGGTCAGCAAAAGCAGCTCGC", "PBM binding z-score": 1.49}
    ]}
  ]
}
